Measurements published in PubChem BioAssay AID1868 (National Center for Advancing Translational Sciences (NCATS), 2009).
Screen size: about 270,000 compounds; about 20 (0.007%) were called active. The call rests on the fitted dose curve; in most records, active means well fitted inhibition curve with a large enough effect; inconclusive means small, poorly fitted or top-dose-only effect, or effect the other way; inactive means flat fitted curve, though single readings scatter. A selection follows.

Biological target: Galactokinase (Homo sapiens) (UniProt P51570)
Sequence (P51570 whole entry, looked up): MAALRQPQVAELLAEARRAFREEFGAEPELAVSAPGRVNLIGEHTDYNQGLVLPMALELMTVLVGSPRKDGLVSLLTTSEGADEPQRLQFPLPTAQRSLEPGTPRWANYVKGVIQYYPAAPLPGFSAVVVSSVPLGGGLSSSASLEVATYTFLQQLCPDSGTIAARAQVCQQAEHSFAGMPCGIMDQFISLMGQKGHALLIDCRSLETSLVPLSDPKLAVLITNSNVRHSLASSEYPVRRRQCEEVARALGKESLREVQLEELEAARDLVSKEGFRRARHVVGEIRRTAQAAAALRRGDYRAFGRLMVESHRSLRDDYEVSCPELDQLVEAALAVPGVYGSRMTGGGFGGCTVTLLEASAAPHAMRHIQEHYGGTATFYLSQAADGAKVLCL
Assay: qHTS Assay for Inhibitors of Human Galactokinase (GALK)
Conditions: Purified GALK, Kinase-Glo residual ATP luminescence; series mostly up to 57.5 µM
Source text: NIH Molecular Libraries Probe Production Centers Network [MLPCN] NIH Chemical Genomics Center [NCGC] MLPCN Grant: R03 MH085689-01 Assay Submitter (PI): Kent Lai (University of Utah School of Medicine, 50 N Mario Capecchi Drive, Salt Lake City, UT 84132) NCGC Assay Overview: Inherited deficiency of galactose-1-phosphate uridyltransferase (GALT) can result in a potentially lethal disorder called Classic Galactosemia (OMIM 230400). Several lines of evidence indicate that an elevated level of galactose-1-phosphate (gal-1-p), the product of galactokinase (GALK), is a major, if not sole, pathogenic mechanism in patients with classic galactosemia. Therefore, finding inhibitors of GALK is a potential novel therapy for this inherent metabolic disease and is the long term goal of this project. GALK (provided by the assay submitter) was assayed using ATP and D-(+)-Galactose (Sigma-Aldrich cat# G0750) as substrates. Promega Kinase-Glo Plus (cat# V3774) technology was used to detect the residual ATP following kinetic reaction. Briefly, the Kinase-Glo Plus contains Ultra-Glo [2] luciferase and D-luciferin which generates a bioluminescence signal from the remaining ATP.
NCGC Assay Protocol Summary: Three uL/well of ATP-buffer solution (35 uM ATP, 20mM HEPES pH8.0, 5 mM MgCl2, 60 mM NaCl, 1 mM DTT, 0.01% BSA final concentration) was dispensed into 1536-well, assay plates (Greiner, solid white medium-binding plates) with Aurora Discovery BioRAPTR Flying Reagent Dispenser (FRD; Beckton-Dickenson). Compound solution (23 nL) was transferred to the assay plate using the Kalypsys 1536-pin tool. One uL/well GALK-galactose solution (5 nM GALK, 100 uM galactose, 20 mM HEPES pH8.0, 5 mM MgCl2, 60 mM NaCl, 1 mM DTT, 0.01% BSA final concentration) was then added using the FRD yielding a total kinase reaction volume of 4 uL/ well. After 1 hour of room temperature incubation, 4 uL Kinase-Glo Plus reagent was added for a final assay volume of 8 uL/ well. Luminescence was detected with the ViewLux plate reader (Perkin Elmer, Waltham, MA) after 10 min incubation using a 1 sec exposure time and 2x binning.

outcome, inactive:
Brc1ccccc1CN1CCC(Cc2ccccc2)CC1
CC1CCN(C2=NC(=O)/C(=C/c3ccc(O)cc3)S2)CC1
CC1(C)Cc2c(sc(NC(=O)C(=O)N3CCOCC3)c2C#N)CO1
COc1cc(Cl)ccc1OCc1cc(C(=O)N2CC[C@@H]3CCCC[C@H]3C2)no1
CCOc1ccc(CN2CCNC(=O)C2CC(=O)NCCCC2CCCC2)cc1 (configuration not stated)
CCOc1ccc(S(=O)(=O)N2CCCC(C(=O)N3CCC(C(N)=O)CC3)C2)cc1Cl (configuration not stated)
C=CCOc1ccc(/C=C/C(=O)OCC(=O)NC2CCCCCC2)cc1
CN(c1ccccc1)S(=O)(=O)c1ccc(NC(=O)COc2ccccc2)cc1
Oc1cccc(/C=N/Nc2ccc(Cl)nn2)c1O
O=C(NCCNc1ccc([N+](=O)[O-])cc1Cl)c1ccccc1F
COc1ccc(S(=O)(=O)/N=C2\C=C(NS(=O)(=O)c3ccccc3)C(=O)c3ccccc32)cc1
Cn1c(Nc2cccc(Cl)c2)nc2ccccc21
CCn1c(=O)c(C(=O)NCc2ccc3c(c2)OCO3)c(O)c2ccccc21
O=C(Nc1ccc(Cl)c(Cl)c1)c1ccccc1NC(=O)C1CC=CCC1C(=O)O (configuration not stated)
Cc1cccc(N2CCN(C(=O)CCS(=O)(=O)c3ccc4c(c3)NC(=O)C(C)S4)CC2)c1C (configuration not stated)
CC(C)(C)NC(=O)C(c1ccc(Cl)cc1)N(CCO)C(=O)c1snc(C(N)=O)c1N (configuration not stated)
O=C(CN1CCCC1)Nc1sc2c(c1C(=O)Nc1ccccc1)CCCC2
O=C(N/N=C/c1cccc(OCc2ccccc2)c1)c1ccc(Br)o1
Cc1cc(C)n(CC(O)COc2ccc(C(C)(C)C)cc2)n1 (configuration not stated)
COc1ccc(Oc2cn[nH]c2-c2ccc(OC)cc2O)cc1
CSc1nnc(NC(=O)c2nc(S(=O)(=O)Cc3ccc(C)cc3)ncc2Cl)s1
Cc1cc(N=Nc2ccc3ccccc3c2)ccc1O
Cc1ccc(-c2nc(-c3ccncc3)no2)c(C)c1
CCCNC(=O)CCn1nc(-c2ccccc2)c2ccccc2c1=O
COc1ccc(C(=O)/C=C/c2cccnc2)c(OC)c1
COc1ccc(S(=O)(=O)N2CCN(C(=O)N(C)C)C2C)cc1 (configuration not stated)
CN(C)S(=O)(=O)N1CCC(Oc2cccc(C(=O)NCCCC3CCCC3)c2)CC1
O=C(Nc1ccccc1)c1ccc2c(c1)OCCCO2
Cc1[nH]n(C(N)=S)c(=O)c1N=Nc1ccc(Cl)cc1Cl
O=C(NC(=S)Nc1ccc(Cl)cc1Cl)C1CC1
COc1cccc(CNc2ncc(-c3ccccc3)n2C)c1
CCOc1ccccc1/C=N/Nc1nc2ccccc2o1
COc1ccc(CNc2cc(C)cc(C)c2)cc1OC
Cc1ccc(NC(=O)Nc2cccnc2)cc1
COc1ccc2cc(C(=O)C3CCCN(C(=O)c4sc(C)nc4C)C3)ccc2c1 (configuration not stated)
CC(C)(C)C(=O)Nc1ccc(-c2cn3cccnc3n2)cc1
CC1(C(=O)N/N=C/c2cc3c(cc2Br)OCO3)CC1(Br)Br (configuration not stated)
c1ccc(Cc2ccc(OCCn3ccnc3)cc2)cc1
CNS(=O)(=O)c1ccc(NC(=O)Nc2ccc3c(c2)OCO3)cc1
CC(=O)N(C)c1ccc(NC(=O)Nc2cccc3ccccc23)cc1
Cc1nonc1NC(=O)c1oc2ccccc2c1C
O=C(NCCCN1CCOCC1)c1ccc2c(c1)N(Cc1cccc(F)c1)C(=O)c1ccccc1S2
CSc1ccccc1OCc1cc(C(=O)N2C[C@H]3CC[C@H]2C3)no1
O=C(CNC(=O)Cc1ccccc1)N=Nc1c(O)[nH]c2ccc(Br)cc12
O=C(O)Cc1ccc(NC(=O)Nc2cccc3ccccc23)cc1
COc1ccc(C(=O)NC2=NCCS2)c(OC)c1
CCCOC1CCCN(C(=O)c2cc(COc3cncc(Cl)c3)on2)C1 (configuration not stated)
CCc1ccc(C(=O)NC(=S)Nc2ccccc2N2CCOCC2)cc1
Nc1cc(N)nc(SCc2cccc(F)c2)n1
Cc1ccc(NS(=O)(=O)c2ccc3c(c2)n(C)c(=O)c(=O)n3C)c(C)c1
COc1ccc(N(Cc2ccc(N(C)C)cc2)C(=O)c2ccc(S(C)(=O)=O)cc2)cc1
CCCCC(=O)Nc1ccccc1N1CCN(c2ccc(F)cc2)CC1
CC(=O)Nc1ccc(NC(=O)C2CCCN2S(=O)(=O)c2cccc(C(F)(F)F)c2)cc1 (configuration not stated)
COc1ccc(-c2noc(CCCC(=O)NC3CCCC3)n2)cc1OC
O=C(/C=C/c1ccco1)NC(=S)Nc1ccccc1Br
COc1ccc(CCNC(=O)C2CCCN(S(=O)(=O)c3ccc(OC)cc3)C2)cc1 (configuration not stated)
Cc1ccnc(NC(=O)CCNS(=O)(=O)c2ccc(C)c(C)c2)c1
O=C(Nc1nnc(C2CC2)s1)c1cc(Cl)sc1Cl
COc1ccc(Nc2ncnc3sc(C)cc23)cc1
O=C(CN1CCC(NC(=O)C2CC2)CC1)Nc1ccccc1[N+](=O)[O-]
Cc1cccc(C(=O)NC(=S)N(C)C2CCCCC2)c1
CN(CCO)c1ccc(/C=N/Nc2nncc3ccccc23)cc1
O=C(NCC(=O)N1CCN(c2ccccc2F)CC1)c1cccs1
Cc1ccc2nc(N3C(=O)C(O)=C(C(=O)c4ccco4)C3c3cccc(O)c3)sc2c1 (configuration not stated)
C[n+]1cc(-c2ccccc2)oc1-c1ccccc1
Cc1cnc(NC(=O)c2ccc(Cl)nc2)s1
C=CCN1CCN(C(=O)CCCc2ccccc2)CC1
COc1ccc(N2CCN(S(=O)(=O)c3ccc4c(c3)N(C(C)=O)CCO4)CC2)cc1
O=C(O)CCC(=O)N(Cc1ccccc1)Cc1ccccc1
Cc1noc(C)c1CCC(=O)N1CCCC(CO)(Cc2ccccc2)C1 (configuration not stated)
O=C(c1noc2c1CCCC2)N1CCc2ccccc2C1
Cc1cccc(NC(=O)c2ccc3c(=O)n(CC4CCCO4)c(=S)[nH]c3c2)c1 (configuration not stated)
COc1cccc(NC(=O)C(=O)c2cn(CC(=O)N3CCOCC3)c3ccccc23)c1
CCOC(=O)C1CCCN(CCSc2ccc(C)cc2)C1 (configuration not stated)
O=C(Nc1ccc(S(=O)(=O)NCC2CCCO2)cc1)c1ccc(F)cc1 (configuration not stated)
Cc1ccccc1NC(=S)NC(=O)Cc1ccc(Cl)cc1
COCCN1CCN(C(=O)c2cc(COc3ccc(F)cc3Cl)on2)CC1
COc1ccc(N(C(=O)c2snc(C(N)=O)c2N)C(C(=O)NC2CCCC2)c2ccc(C)o2)c(OC)c1 (configuration not stated)
O=C(CCl)NNc1nc(-c2ccccc2)c2cc(Cl)ccc2n1
CCOC(=O)Nc1ccc2c(c1)N(C(=O)CCCl)c1ccccc1[S@]2=O
NC(=O)CSc1nnc(NC(=O)c2ccc(Br)o2)s1
CN(C(=O)CCN1C(=O)/C(=C/c2ccccc2F)SC1=S)C1CCS(=O)(=O)C1 (configuration not stated)
O=C(CC(n1cncn1)C(Cl)(Cl)Cl)c1ccc([N+](=O)[O-])cc1 (configuration not stated)
Cc1ccc(NC(=O)CSc2cccc3cccnc23)c(C)c1
Cc1ccc(/C=N/NC(=O)c2cc3ccccc3cc2O)o1
COc1ccc(OCc2cc(C(=O)N3CCCC3)no2)c2ccccc12
COc1ccccc1C(=O)NC(=S)Nc1ccccc1N1CCCCC1
COc1ccc([N+](=O)[O-])cc1N(CC(=O)Nc1ccccc1C(=O)N1CCOCC1)S(C)(=O)=O
COc1cccc(C(=O)N/N=C(\C)c2cccc(NC(=O)c3ccc(F)cc3)c2)c1OC
Oc1ccccc1-c1cc(-c2ccc(Cl)cc2)n[nH]1
CCSc1nc2sc3c(c2c(=O)n1-c1ccc(C)cc1)CCN(C)C3
COc1ccc(NCCc2ccccn2)cc1
Cc1ccc(NS(=O)(=O)c2ccc3c(c2)oc(=O)n3C)c(C)c1
O=C(Nc1cccc(Cl)c1Cl)c1ccccc1NC(=O)C1CC=CCC1C(=O)O (configuration not stated)
S=C(Nc1ccc(Cl)cc1Cl)N1CCCC1
O=C(Nc1ccnn1C1CCN(Cc2cccc(OCCO)c2)CC1)C1CCCC1
CC(C)(C)c1ccc(Cn2nnc3c(=O)[nH]c(C4CCCN(C(=O)c5ccco5)C4)nc32)cc1 (configuration not stated)
CCc1ccccc1OCC(=O)Nc1ccc2c(c1)OCCO2
O=[N+]([O-])c1ccc2c(c1)Nc1nc3ccccc3nc1N2
CC1CN(C(=O)CCC(=O)NCCCN2CCC(Cc3ccccc3)CC2)c2cc(Cl)ccc2O1 (configuration not stated)
Cc1ccc(CSc2nsc(C)c2C#N)cc1
CC(=O)c1ccc(NC(=O)c2sc3nc4n(c(=O)c3c2C)CCCCC4)cc1
CC(C)=CCN1CCN(CCCc2ccccc2)CC1CCO (configuration not stated)
O=C(Nc1ccc(C2CC2(Cl)Cl)cc1)c1cccc([N+](=O)[O-])c1 (configuration not stated)
COc1ccccc1/C=C/C(=O)NC(=S)N1CCOCC1
COC(=O)c1ccc(COc2ccc(/C=C/C(=O)c3ccc(OC)c(CSCC(=O)O)c3)cc2OC)cc1
COc1ccc(NC(=O)CCCC2CCCCC2)c(OC)c1
O=c1c2ccccc2ncn1CCCCOc1ccccc1F
Brc1ccccc1/C=N/Nc1nc2ccccc2o1
COc1ccc(OC)c(NC(=O)Cc2cccs2)c1
CC(CN1CCOCC1)OC(=O)c1ccc(C(C)(C)C)cc1 (configuration not stated)
O=C(CNC(=O)c1ccc(F)cc1)c1ccccc1
